Source: PubChem
Most compounds without a hit are left out; they make up all but 4.1% or so of the library.
NSD2 inh – blocks human histone methyltransferase NSD2; O96028; NSD2 peptide methylation, AlphaScreen, 120 min; inhibition, % at 12.5 µM; actives 0.54% (n = 310,000); in the data active means inhibition above about 50%
Target sequence (O96028 whole entry, looked up): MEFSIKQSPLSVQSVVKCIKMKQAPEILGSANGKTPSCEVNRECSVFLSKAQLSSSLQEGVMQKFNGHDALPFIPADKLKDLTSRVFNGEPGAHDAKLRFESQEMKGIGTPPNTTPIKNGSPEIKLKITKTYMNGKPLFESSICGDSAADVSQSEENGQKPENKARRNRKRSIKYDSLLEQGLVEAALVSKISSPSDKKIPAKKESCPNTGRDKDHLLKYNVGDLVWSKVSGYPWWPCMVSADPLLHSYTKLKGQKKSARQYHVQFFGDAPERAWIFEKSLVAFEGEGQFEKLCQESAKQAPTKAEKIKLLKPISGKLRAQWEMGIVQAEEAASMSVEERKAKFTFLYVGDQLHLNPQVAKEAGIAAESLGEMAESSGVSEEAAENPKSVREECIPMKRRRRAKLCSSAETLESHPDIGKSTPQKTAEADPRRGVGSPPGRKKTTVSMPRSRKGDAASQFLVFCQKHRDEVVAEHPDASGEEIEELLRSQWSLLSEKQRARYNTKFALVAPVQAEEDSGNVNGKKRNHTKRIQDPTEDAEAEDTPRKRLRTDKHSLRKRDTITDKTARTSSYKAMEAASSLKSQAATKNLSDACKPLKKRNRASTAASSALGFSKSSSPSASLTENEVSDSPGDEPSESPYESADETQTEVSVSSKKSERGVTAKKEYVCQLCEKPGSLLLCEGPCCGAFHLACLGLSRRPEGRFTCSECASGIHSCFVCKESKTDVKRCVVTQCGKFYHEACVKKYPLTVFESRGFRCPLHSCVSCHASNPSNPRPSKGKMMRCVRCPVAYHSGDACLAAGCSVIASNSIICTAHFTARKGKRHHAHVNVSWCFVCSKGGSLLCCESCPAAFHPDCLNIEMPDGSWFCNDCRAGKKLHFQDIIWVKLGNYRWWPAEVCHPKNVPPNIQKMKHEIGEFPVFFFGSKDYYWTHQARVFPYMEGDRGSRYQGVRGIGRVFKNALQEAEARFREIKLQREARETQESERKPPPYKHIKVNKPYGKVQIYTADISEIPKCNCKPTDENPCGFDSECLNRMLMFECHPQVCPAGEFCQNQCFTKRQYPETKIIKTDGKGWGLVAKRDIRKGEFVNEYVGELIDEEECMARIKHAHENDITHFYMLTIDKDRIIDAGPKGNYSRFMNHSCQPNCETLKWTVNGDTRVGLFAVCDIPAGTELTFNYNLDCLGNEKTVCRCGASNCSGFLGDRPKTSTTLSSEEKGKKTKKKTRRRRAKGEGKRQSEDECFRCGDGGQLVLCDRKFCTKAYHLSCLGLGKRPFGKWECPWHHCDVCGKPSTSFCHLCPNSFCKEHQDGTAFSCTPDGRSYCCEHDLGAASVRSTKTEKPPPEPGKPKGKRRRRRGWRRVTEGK
PglD DTNB – inhibitors of Campylobacter jejuni PglD acetyltransferase | AID 602405 | actives 0.098% (n = 360,000) | purified PglD enzyme, DTNB colorimetric CoA detection | inhibition, % at 12.5 µM; in the data active means inhibition above about 16%, passing the limit was not always enough
CFTR F508del cor – correctors of CFTR F508del function in bronchial epithelial cells. activity (quench increase), % at 7.58 µM. CFBE cells, YFP halide quenching; stimulated with forskolin plus potentiator P3; % fluorescence drop versus neutral controls. actives 0.36% (n = 350,000). AID 720511;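 active means mean added fluorescence quench of at least 8% versus neutral control, with both replicates also reaching 8%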;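 further: cells transiently co-express mutant CFTR-F508del with the halide-sensitive YFP; corrector assay measuring rescue of mutant channel to the surface after 24 h compound exposure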
ALR inh – blocks human ALR sulfhydryl oxidase activity. actives 3.8% (n = 290,000). purified ALR, DTT oxidation, H2O2 HRP-luminol luminescence. P55789. AID 485317. inhibition, % (concentration not given with the values);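 active means mean replicate inhibition above about 79%, with every replicate also reaching it, limit read from the data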
CASP6 VEID inh – blocks human caspase-6 cleavage activity. P55212. purified caspase-6, Z-VEID-R110 cleavage fluorescence. inhibition, % at 12.5 µM. actives 0.53% (n = 350,000);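 active means mean inhibition across replicates at least about 35%, with every replicate also reaching that limit, limit read from the data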
Env fusion inh – blocks HIV Env-driven cell-cell fusion; actives 1.1% (n = 360,000); HeLa-JRFL Env/CEM21 cell fusion, luciferase; inhibition, % at 12.3 µM;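 active means mean replicate inhibition score of at least 50 and every replicate individually at or above 50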
A number is an active result; [ ] = remark or other dose.

Screening O=C(CSc1nnc(-c2ccco2)c(-c2ccco2)n1)c1ccccc1 returned NSD2 inh inactive, PglD DTNB inactive, CFTR F508del cor inactive, ALR inh 98.9, CASP6 VEID inh inactive and Env fusion inh inactive.
Screening CCN(C(=O)CSc1ccc2c(c1)OCCO2)C1CCS(=O)(=O)C1 (stereo not given) returned PglD DTNB inactive, ALR inh 91.6 and Env fusion inh inactive.
`O=C(CCl)N=c1sccn1Cc1cccc2ccccc12` gave NSD2 inh inactive, CFTR F508del cor inactive, CASP6 VEID inh inactive and Env fusion inh 66.
For CC(C)OCCCN(C)C1CCN(S(=O)(=O)c2ccc(-c3cc(C(F)(F)F)on3)s2)CC1 the results were NSD2 inh inactive.
CCN(CC)CCOC(=O)/C=C/c1ccccc1 was read as NSD2 inh inactive, CFTR F508del cor inactive, ALR inh inactive, CASP6 VEID inh inactive and Env fusion inh inactive.
Screening CC(c1nnc(SCC(=O)Nc2cccnc2Cl)n1Cc1ccccc1)N(C)C (stereo not given) returned NSD2 inh inactive, ALR inh 86.8, CASP6 VEID inh inactive and Env fusion inh inactive.
S=c1[nH]c2ccc(Cl)cc2[nH]1 was read as NSD2 inh inactive, PglD DTNB inactive and ALR inh inactive.
`Cc1ccc2occ(/C=N/NC(=O)c3ccc(Cl)cc3)c(=O)c2c1` gave NSD2 inh inactive, PglD DTNB inactive, CFTR F508del cor inactive, ALR inh inactive, CASP6 VEID inh inactive and Env fusion inh inactive.
Screening Cc1ccc(NC(=O)c2ccc(OC(F)(F)F)cc2)cc1S(=O)(=O)N(C)C returned NSD2 inh inactive, ALR inh inactive and Env fusion inh 62.
COc1ccc(S(=O)(=O)N[C@@H]2CC[C@@H](CC(=O)O)O[C@@H]2CO)cc1 was read as PglD DTNB inactive, CFTR F508del cor inactive, CASP6 VEID inh inactive and Env fusion inh inactive.
For Cc1ccc(-c2nc3cc(N)ccc3o2)cc1Br the results were NSD2 inh inactive, PglD DTNB inactive, CFTR F508del cor inactive, ALR inh inactive, CASP6 VEID inh inactive and Env fusion inh inactive.
For O=C(Oc1ccccc1)c1cc(O)c(O)c(O)c1 the results were NSD2 inh 116 and PglD DTNB inactive.
Screening C[C@H](CO)N1C[C@H](C)[C@@H](CN(C)C(=O)CN(C)C)Oc2cc(-c3cccnc3)ccc2S1(=O)=O returned PglD DTNB inactive, CFTR F508del cor inactive, CASP6 VEID inh inactive and Env fusion inh inactive.
`COC(=O)C1=C(O)/C(=C\c2ccc(CNS(=O)(=O)c3ccc(Cl)cc3)o2)N=C1C` gave NSD2 inh inactive, ALR inh inactive, CASP6 VEID inh 49 and Env fusion inh inactive.
`COc1ccc(-n2c(SCC(=O)Nc3ccc(Br)cc3)nc(O)cc2=O)cc1` gave NSD2 inh inactive, PglD DTNB inactive, CFTR F508del cor inactive, ALR inh 99, CASP6 VEID inh inactive and Env fusion inh inactive.
Screening COC(=O)c1ccccc1NC(=O)N1c2ccccc2Sc2ccccc21 returned NSD2 inh inactive, ALR inh inactive and Env fusion inh inactive.
Screening Cc1ccc(C2=NN(S(=O)(=O)c3ccccc3)C(c3ccco3)C2)cc1 (stereo not given) returned NSD2 inh inactive, PglD DTNB inactive, CFTR F508del cor inactive, CASP6 VEID inh inactive and Env fusion inh inactive.
For C[C@@H]1CN([C@H](C)CO)C(=O)c2cc(-c3ccc(C#N)cc3)cnc2O[C@@H]1CN(C)C(=O)Nc1ccc(F)cc1 the results were PglD DTNB inactive, CFTR F508del cor inactive, CASP6 VEID inh inactive and Env fusion inh inactive.
Screening CN(C)CCCNC(=O)C[C@H]1CC[C@@H]2[C@H](COc3ccc(NC(=O)c4cccc(F)c4)cc3C(=O)N2C)O1 returned PglD DTNB inactive, CFTR F508del cor inactive, CASP6 VEID inh inactive and Env fusion inh inactive.
Screening CN(C)C(=O)[C@@H]1[C@@H](CO)[C@@H]2Cn3c(ccc(-c4ccccc4F)c3=O)[C@@H]2N1C(=O)c1cnccn1 returned PglD DTNB inactive, CFTR F508del cor inactive and CASP6 VEID inh inactive.
`C[C@H]1CN([C@@H](C)CO)C(=O)Cc2cc(NC(=O)Nc3ccc4c(c3)OCO4)ccc2O[C@H]1CN(C)S(=O)(=O)c1ccccc1` gave CFTR F508del cor inactive, CASP6 VEID inh inactive and Env fusion inh 63.1[16.7 µM].
For CCC(=O)Nc1ccc2c(c1)OC[C@@H](C)N(CC1CCCCC1)C[C@@H](C)[C@@H](OC)CN(C)C2=O the results were PglD DTNB inactive, CFTR F508del cor inactive and Env fusion inh inactive.
`CC(=O)N(C)C[C@@H]1Oc2ncc(-c3cccc(C#N)c3)cc2C(=O)N([C@H](C)CO)C[C@H]1C` gave PglD DTNB inactive, CASP6 VEID inh inactive and Env fusion inh inactive.
Screening O=C(Nc1ccc2c(c1)[C@@H]1C[C@H](CC(=O)N3CCc4ccccc4C3)O[C@H](CO)[C@@H]1O2)C1CCC1 returned PglD DTNB inactive, CFTR F508del cor inactive, CASP6 VEID inh inactive and Env fusion inh inactive.
For Cc1cc(OCC(O)CNC(C)c2ccccc2)ccc1C(C)C (stereo not given) the results were NSD2 inh inactive, PglD DTNB inactive, CFTR F508del cor inactive, ALR inh inactive, CASP6 VEID inh inactive and Env fusion inh 82.
For COc1cc(/C=C/C(=O)OCC(=O)Nc2ccccc2Sc2ccc(Cl)cc2)ccc1O the results were NSD2 inh inactive, PglD DTNB inactive, ALR inh 91, CASP6 VEID inh inactive and Env fusion inh inactive.
`CNC1=C(N(C(C)=O)c2ccc(Br)cc2)C(=O)c2ccccc2C1=O` gave NSD2 inh 100 and ALR inh inactive.
`CCn1c(SCC(=O)Nc2ccc(N(C)C)cc2)nnc1-c1cccc(C)c1` gave NSD2 inh inactive, PglD DTNB inactive and ALR inh 98.7.
For CC(C)(C)CC(C)(C)Nc1c(-c2ccc(O)cc2)nc2cnccn12 the results were NSD2 inh inactive, PglD DTNB inactive, ALR inh 100, CASP6 VEID inh inactive and Env fusion inh inactive.
Screening Cc1ccn2c(Nc3ccccc3C)c(-c3ccccn3)nc2c1 returned NSD2 inh inactive, PglD DTNB inactive, CFTR F508del cor inactive, CASP6 VEID inh inactive and Env fusion inh inactive.
`O=C(C[C@@H]1C[C@@H]2c3cc(NC(=O)Nc4ccccc4)ccc3O[C@@H]2[C@@H](CO)O1)NCc1ccccc1` gave PglD DTNB inactive, CFTR F508del cor inactive, CASP6 VEID inh inactive and Env fusion inh 59.0[16.7 µM].
CN1CCN(C(=O)C[C@@H]2CC[C@H]3[C@@H](COC[C@@H](O)CN3CC3CC3)O2)CC1 was read as PglD DTNB inactive, CFTR F508del cor inactive and CASP6 VEID inh inactive.
Screening O=C(N/N=C/c1ccncc1)c1cccc(N/N=C/c2ccncc2)c1 returned NSD2 inh inactive, CFTR F508del cor inactive, ALR inh 96.5, CASP6 VEID inh inactive and Env fusion inh inactive.
